Out of some 5,500 compounds screened, about 2,000 (36%) were called active. Inconclusive results (about 18%) are left out. No stated cut-off is given here; in the data, active means normalized growth mostly below about 0.91 (no sharp cut-off); inconclusive means no clear call, values can overlap the other calls; inactive means mostly above about 0.92. The list shows a part of the results.
Assay: chemical genetic growth profiling, strain panel (AID 1159580);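 further: tested at 20 µM; growth read once vehicle control cultures reached saturation at 30 °C; 1 = growth at the plate median or of vehicle wells; lower values mean less growth of the strain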
Details: S. cerevisiae deletion strains, growth OD

Measured: normalized growth

CC1(C)CCCC2(C)C3C1[C@@H](O)C2(C)C[C@H]3O (stereo not given in full)
inactive: locus YAL021C, strain ccr4, hits give low values 1.01 | locus YAL026C, strain drs2, hits give low values 1.04 | locus YAL030W, strain snc1, hits give low values 0.993 | locus YBL061C, strain skt5, hits give low values 1.01 | locus YBR009C, strain hhf1, hits give low values 1.03 | locus YBR023C, strain chs3, hits give low values 1.01 | locus YBR171W, strain sec66, hits give low values 1.04 | locus YBR231C, strain swc5, hits give low values 1.03 | locus YBR279W, strain paf1, hits give low values 1.03 | locus YCL011C, strain gbp2, hits give low values 1.03 | locus YCL016C, strain dcc1, hits give low values 1 | locus YCL061C, strain MRC1, hits give low values 1.02 | locus YCL069W, strain vba3, hits give low values 1.02 | locus YCR088W, strain abp1, hits give low values 1.03 | locus YDL005C, strain med2, hits give low values 1.03 | locus YDL040C, strain nat1, hits give low values 1.01 | locus YDR001C, strain nth1, hits give low values 1.03 | locus YDR069C, strain doa4, hits give low values 0.992 | locus YDR137W, strain rgp1, hits give low values 0.973 | locus YDR159W, strain sac3, hits give low values 0.991 | locus YDR195W, strain ref2 1.02 | locus YDR297W, strain sur2, hits give low values 0.985 | locus YDR334W, strain swr1, hits give low values 1.03 | locus YDR335W, strain msn5, hits give low values 0.995 | locus YDR392W, strain spt3, hits give low values 0.941 | locus YEL003W, strain gim4, hits give low values 1.03 | locus YEL037C, strain rad23, hits give low values 1.03 | locus YEL061C, strain CIN8 (second series), hits give low values 1.03 | locus YER015W, strain faa2, hits give low values 1.03 | locus YER016W, strain bim1, hits give low values 1.01 | locus YER111C, strain swi4, hits give low values 1.03 | locus YER155C, strain BEM2 (second series), hits give low values 1.02 | locus YFR010W, strain ubp6, hits give low values 1.04 | locus YGL167C, strain pmr1, hits give low values 1.01 | locus YGL173C, strain kem1, hits give low values 1.03 | locus YGL227W, strain vid30, hits give low values 1.03 | locus YGL240W, strain doc1, hits give low values 1 | locus YGL253W, strain hxk2, hits give low values 1.03 | locus YHR013C, strain ard1, hits give low values 1.04 | locus YHR027C, strain rpn1, hits give low values 0.998 | locus YHR030C, strain SLT2, hits give low values 0.976 | locus YHR079C, strain IRE1, hits give low values 0.983 | locus YHR142W, strain chs7, hits give low values 1.01 | locus YJL092W, strain hpr5, hits give low values 1.03 | locus YJL095W, strain BCK1 (second series), hits give low values 0.988 | locus YJL095W, strain BCK1, hits give low values 1 | locus YJL115W, strain asf1, hits give low values 1.03 | locus YJL129C, strain trk1, hits give low values 1.05 | locus YJL154C, strain vps35, hits give low values 1.02 | locus YJL164C, strain tpk1, hits give low values 1.01 | locus YJL166W, strain qcr8, hits give low values 1.04 | locus YJL187C, strain SWE1, hits give low values 0.985 | locus YJR066W, strain TOR1, hits give low values 0.923 | locus YKL160W, strain elf1, hits give low values 0.986 | locus YKR026C, strain gcn3, hits give low values 1.02 | locus YKR091W, strain srl3, hits give low values 1.02 | locus YLL001W, strain dnm1, hits give low values 0.994 | locus YLL026W, hits give low values 1.01 | locus YLL041C, strain sdh2, hits give low values 0.995 | locus YLR027C, strain aat2, hits give low values 1 | locus YLR113W, strain HOG1, hits give low values 1.05 | locus YLR221C, strain rsa3, hits give low values 1.02 | locus YLR258W, strain gsy2, hits give low values 1.01 | locus YLR262C, strain YPT6 (second series), hits give low values 1.04 | locus YLR320W, strain mms22, hits give low values 1.07 | locus YLR342W, strain FKS1, hits give low values 1.02 | locus YLR357W, strain rsc2, hits give low values 1.04 | locus YLR370C, strain arc18, hits give low values 1.01 | locus YLR384C, strain iki3, hits give low values 1.02 | locus YML120C, strain ndi1, hits give low values 1.01 | locus YMR058W, strain fet3, hits give low values 1.03 | locus YMR125W, strain sto1, hits give low values 1.04 | locus YMR129W, hits give low values 1.03 | locus YMR205C, strain PFK2, hits give low values 1.01 | locus YMR231W, strain pep5, hits give low values 1.03 | locus YNL071W, strain lat1, hits give low values 1.02 | locus YNL183C, strain NPR1, hits give low values 0.963 | locus YNL209W, strain ssb2, hits give low values 0.997 | locus YNL248C, strain rpa49, hits give low values 0.996 | locus YNL322C, strain KRE1 (second series), hits give low values 1.01 | locus YNR049C, strain mso1, hits give low values 0.993 | locus YOR001W, strain rrp6, hits give low values 1 | locus YOR070C, strain gyp1, hits give low values 1 | locus YOR080W, strain dia2, hits give low values 1.01 | locus YOR083W, strain WHI5, hits give low values 0.999 | locus YOR106W, strain vam3, hits give low values 0.985 | locus YOR231W, strain MKK1, hits give low values 0.977 | locus YOR265W, strain rbl2, hits give low values 1 | locus YOR270C, strain vph1, hits give low values 1.08 | locus YOR290C, strain snf2, hits give low values 0.985 | locus YPL051W, strain arl3, hits give low values 1 | locus YPL078C, strain atp4, hits give low values 1.01 | locus YPL106C, strain sse1, hits give low values 1.06 | locus YPL240C, strain hsp82, hits give low values 0.987 | locus YPL256C, strain CLN2, hits give low values 1

Reference: PubChem BioAssay AID1159580 (chemical genetic matrix, 2015)
